# Experimental data published in PubChem BioAssay (NCI).
# This is part of a sample that, as a whole, favours compounds with a hit. Of some 83,000 tested, about 20% had one in any assay.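 Negative percent growth values reflect cell death: -40 means 40% of the cells present at the start died, and -100 means all died.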 Active and inactive are the calls of the source. How the source made its calls: active means growth percent below 10; inactive means the rest.
# System: MOLT-4 leukemia
# Assay: NCI-60 one-dose screen, 48 h (100 = growth as untreated, 0 = no growth, -100 = all killed)
# Settings: 10 µM unless noted
row,SMILES,growth
1,COc1ccc(-c2nc3ccccc3n2CC(=O)N=Nc2c(O)[nH]c3ccc(OC)cc23)cc1,35.8% (inactive)
2,COc1cc(NC(=O)C(C)C)ccc1C(=O)NC(=S)Nc1ccc(S(N)(=O)=O)cc1,118% (inactive)
3,COc1cc(C2CC(c3cc(OC)c(OC)c(OC)c3)=Nc3c(N)nc(N)nc3N2)ccc1Oc1nc(Nc2ccc(F)cc2)nc(N(C)C)n1 (configuration not stated),6.97% (active)
4,COc1ccc(C2=NN(C(=O)[C@H]3[C@@H](c4ccco4)c4sc(=O)[nH]c4S[C@@H]3C)C(c3ccc4ccccc4c3)C2)cc1 (some centres not stated),12% (inactive)
5,O=C(CSc1nc2c(c(=O)[nH]1)CCCC2)Nc1ccccc1C(=O)O,99.3% (inactive)
6,O=C1c2cccc3c(N4CCN(c5ccccc5)CC4)ccc(c23)C(=O)N1c1cccc(-c2nn(-c3ccccc3)cc2-c2nc3ccccc3s2)c1,99.4% (inactive)
7,N#CCc1nnc(NC(=O)c2ccc(-n3c(=O)[nH]c4ccccc4c3=O)cc2)s1,103% (inactive)
8,CCOC(=O)/C(F)=C/C1CC1C(c1ccccc1)c1ccccc1 (configuration not stated),76.8% (inactive)
9,Cc1ccc(S(=O)(=O)N(CCn2ccnc2[N+](=O)[O-])CCn2ccnc2[N+](=O)[O-])cc1,99.8% (inactive)
10,CC(C)(C)C(=O)c1c2c(c3ccc4c5ccccc5ccc4n13)C(=O)c1ccccc1C2=O,94.3% (inactive)
11,O=C(N=Nc1c(O)[nH]c2ccc(Cl)cc12)c1ccc2nc(-c3ccc(Cl)cc3)[nH]c2c1,6.71% (active)
12,COc1ccc(NC(=O)Cn2c(/C=C/c3cccc(OC)c3)nc3ccccc3c2=O)cc1,97.4% (inactive)
